Each structure is given as a SMILES string. Out of some 100,000 compounds screened, about 770 (0.77%) were called active. Many of the other results were omitted from the sample, so actives are more common in it than they were. Unmarked numbers belong to inactive results. Rule as the data show it: active = inhibition above about 50%; inactive = the rest.

This test concerns the target Gag-Pol polyprotein (Human immunodeficiency virus type 1 group M subtype B (isolate HXB2)) (UniProt P04585). As to the kind of experiment: RNase H inhibition, HIV 1 Gag Pol polyprotein, FRET biochemical assay, screening (AID 372). As to conditions: HIV-1 RT RNase H, FRET RNA/DNA substrate fluorescence; at 10 µM; active compounds read high.
One may read the inhibition as the share of the control response that was lost under treatment. Regarding `CC(C)(C)C(=O)CC(=O)c1ccccc1`, the inhibition was 10%.

On to `Cc1ccc(C(=O)N/N=C/C=C/c2ccc([N+](=O)[O-])cc2)cn1`, for which the inhibition is 1%.

Take `CCOC(=O)c1c(NC(=O)c2sc3cc(C)ccc3c2Cl)sc(C(N)=O)c1C`: the inhibition is 10%.

With `COc1ccc(-n2c(C)cc(/C=C(\C#N)C(=O)Nc3ccccc3)c2C)cc1`, the inhibition is 11%.

Take `O=C1NC(=Nc2ccc(F)cc2)S/C1=C/c1ccc(-c2ccc([N+](=O)[O-])cc2)o1`: the inhibition is 51% (active).

Regarding `O=C(Oc1ccc([N+](=O)[O-])cc1)c1ccc(Cl)c(S(=O)(=O)N2CCOCC2)c1`, the inhibition is 0%.

For the molecule `O=C1NC(=Nc2ccc(O)cc2)S/C1=C\c1ccc([N+](=O)[O-])cc1`, the inhibition is 4%.

As for `O=C(Cn1c(NCCCO)nc2ccccc21)c1ccc(Br)s1`, the inhibition was 11%.

Turning to `COc1ccccc1/C=C\C=N\n1c(-c2ccc(Cl)cc2Cl)n[nH]c1=S`, the inhibition was 34%.

As for `CC(C)c1ccccc1OCCCN1CCCCC1`, the inhibition was 56% (active).

Turning to `COc1cccc(C(=O)NC(=S)Nc2ccc(-c3nc4cc(C)ccc4o3)c(O)c2)c1`, the inhibition was 53% (active).

On to `Cc1sc2nc(SCC(N)=O)[nH]c(=O)c2c1C`, for which the inhibition was 0%.

For `N#Cc1ccc(C=Nc2cc(Cl)cc(Cl)c2)cc1`, the inhibition is 11%.

Consider `COC(=O)c1cc(C(=O)NC2CCSC2=O)cc([N+](=O)[O-])c1` (configuration not stated), for which the inhibition is 10%.

For `Clc1ccc(Nc2nc(Oc3ccccc3)nc(N3CCOCC3)n2)cc1`, the inhibition is 15%.

On to `CCOc1cccc(N2C(=O)NC(=O)/C(=C\c3cn(CC(=O)OC)c4ccccc34)C2=O)c1`, for which the inhibition was 0%.

For the molecule `CCCc1cc2c(-c3ccccc3)cc(=O)oc2cc1OCC`, the inhibition is 22%.

In the case of `Cc1n[nH]c(C)c1Sc1ccc(Cl)cc1`, the inhibition is 17%.

Consider `COc1cc(/C=C2\SC(=S)NC2=O)cc(Cl)c1OCCOc1ccccc1Cl`, for which the inhibition was 26%.

As to `COc1ccc(S(=O)(=O)N(CC(=O)NCCSCc2ccc(Cl)cc2)c2cc(C)cc(C)c2)cc1OC`, the inhibition is 12%.

In the case of `CCCc1sc(NC(=O)c2ccc(OC)cc2)nc1-c1ccc(Br)cc1`, the inhibition was 42%.

With `O=C(N/N=C/c1cc([N+](=O)[O-])ccc1Cl)c1cc2ccccc2o1`, the inhibition is 35%.

As to `Cc1cc(=O)[nH]c(SCC(=O)c2ccc(O)c(O)c2)n1`, the inhibition is 50% (active).

For `COc1ccccc1NC(=O)CN(c1ccc(Cl)cc1Cl)S(=O)(=O)c1ccccc1`, the inhibition is 13%.

Turning to `Cc1ccc2nc(-c3c(-c4ccccc4)c4cc(C)ccc4[nH]c3=O)cc(-c3ccccc3)c2c1`, the inhibition is 31%.

As for `O=S(=O)(Oc1ccccc1/C=N/NC(=S)Nc1ccccc1)c1ccccc1`, the inhibition was 52% (active).

On to `CCOC(=O)N(Cc1ccccc1)C(C(=O)O)C(C(=O)O)N(Cc1ccccc1)C(=O)OCC` (configuration not stated), for which the inhibition was 0%.

`Cc1ccnc(NS(=O)(=O)Cc2ccccc2)c1`: the inhibition is 3%.

Take `CC(=O)Nc1cc(C(N)=O)c(Cl)cc1Cl`: the inhibition was 1%.

In the case of `O=C(CSc1ccccc1)N/N=C/c1ccccc1O`, the inhibition is 7%.

Consider `Cc1cccc(NC(=O)/C(=C/c2ccc(Br)cc2)NC(=O)c2ccccc2)c1`, for which the inhibition is 51% (active).

As for `COc1ccc(C(=O)Nc2ccc3nn(-c4ccc(F)cc4)nc3c2)cc1`, the inhibition is 0%.

Take `N=C1/C(=C/c2ccc(-c3ccc(Cl)cc3Cl)o2)C(=O)N=C2SC(c3ccccc3)=NN12`: the inhibition was 2%.

With `CC(=O)Nc1ccc(NC(=O)c2cc(Cl)ccc2Cl)cc1`, the inhibition was 6%.

As for `O=C(COc1ccc(Br)cc1Cl)NCCc1ccccc1`, the inhibition was 16%.

Turning to `O=C(Nc1ccc2oc(-c3cc(Br)ccc3Cl)nc2c1)c1ccccc1`, the inhibition was 29%.

Turning to `Cc1cc(C)c2oc(-c3cccc(NC(=O)c4ccc(Cl)cc4)c3)nc2c1`, the inhibition is 53% (active).

With `O=C(O)c1c(Br)c(Br)c(Br)c(Br)c1C(=O)NCCC1=CCCCC1`, the inhibition is 0%.

Take `COc1ccc2ccccc2c1/C=C1\SC(=Nc2cccc(Cl)c2C)NC1=O`: the inhibition is 35%.

`Cc1oc2c(O)c(O)ccc2c(=O)c1-c1ccccc1Cl`: the inhibition is 52% (active).

On to `Cc1cc(=O)oc2c(C)c3occ(-c4ccccc4)c3cc12`, for which the inhibition was 31%.

Consider `COc1ccc(N2C(=O)/C(=C/c3ccc(-c4ccccc4[N+](=O)[O-])o3)SC2=S)cc1`, for which the inhibition was 26%.

Turning to `Oc1[nH]c2ccc(Br)cc2c1N=Nc1ccccn1`, the inhibition was 2%.

For `C=CCOC(=O)C1=C(C)NC2=C(C(=O)CCC2)C1c1ccc(OCc2ccccc2)c(OC)c1` (configuration not stated), the inhibition was 15%.

Take `O=C(COc1ccc(Cl)cc1)Nc1ccc2oc(-c3ccc(Cl)cc3)nc2c1`: the inhibition was 54% (active).

As to `O=C(/C=C/c1cc(Br)cs1)Nc1ccccc1`, the inhibition was 11%.

With `CCCCSc1nnc(-c2ccc(Cl)cc2Cl)o1`, the inhibition was 3%.

Turning to `CCOC(=O)C1=C(C)N=c2s/c(=C/c3ccc(-c4cc([N+](=O)[O-])ccc4OC)o3)c(=O)n2C1c1cccs1` (configuration not stated), the inhibition is 8%.

Regarding `COC(=O)c1ccc(-c2ccc(/C=C3\SC(=O)N(c4ccccc4)C3=O)o2)cc1`, the inhibition is 57% (active).

Regarding `O=C(/C=C/c1ccc(Cl)cc1)Nc1ccc(-c2nc3ccccc3o2)c(O)c1`, the inhibition is 20%.

As to `CC1=C(C(=O)OC2CCCCCCC2)C(c2ccccc2)NC(=O)N1` (configuration not stated), the inhibition is 57% (active).

In the case of `COc1ccc(C(=O)Nc2ccc(NC(C)=O)cc2)cc1[N+](=O)[O-]`, the inhibition is 5%.

For `CCOC(=O)c1c(NC(=O)c2cc(-c3ccc(C(C)C)cc3)nc3ccccc23)sc(C(N)=O)c1C`, the inhibition was 55% (active).

`COc1ccc(C(=O)Nc2ccc(NC(=O)c3ccc(Br)cc3)cc2)cc1[N+](=O)[O-]`: the inhibition is 59% (active).

In the case of `COc1ccc(OCC(=O)Nc2cc(-c3nc4ccccc4s3)ccc2C)cc1`, the inhibition is 2%.

Regarding `CC1=C(C(=O)OC(C)C)C(c2cccc(F)c2)C2=C(CCCC2=O)N1` (configuration not stated), the inhibition was 4%.

Consider `CCOc1cc(/C=N/n2cnnc2)cc(Cl)c1OCCOc1cc(C)ccc1C(C)C`, for which the inhibition is 10%.

With `Cc1ccccc1NC(=O)c1c(NC(=O)c2ccco2)sc2c1CCC(C)C2` (configuration not stated), the inhibition was 51% (active).

On to `CC(=O)Nc1ccc(-c2nc(-c3ccccc3)c3cc(NC(C)=O)ccc3n2)cc1`, for which the inhibition was 8%.

`O=S(=O)(Nc1ccccc1C(F)(F)F)c1ccccc1`: the inhibition was 4%.

Regarding `CN(C)c1nc(-c2ccccc2)c2cc(Cl)ccc2n1`, the inhibition was 13%.

Take `Cc1cc(-c2ccc(C=C3C(=O)N(C)C(=O)N(C)C3=O)o2)c([N+](=O)[O-])cc1C`: the inhibition was 6%.

Turning to `COc1ccc(C(=O)Nc2cccc(/C=C/C(=O)c3ccccc3)c2)cc1OC`, the inhibition was 3%.

For the molecule `O=C1/C(=C\c2ccc(O)c(O)c2)SC(=S)N1c1cccc(C(F)(F)F)c1`, the inhibition is 48%.

Regarding `COc1ccccc1N=Cc1c(O)n(-c2ccccc2F)c(=O)[nH]c1=O`, the inhibition is 8%.

Consider `Cc1ccc(F)cc1Nc1nnc(-c2cc3c(ccc4ccccc43)oc2=O)s1`, for which the inhibition was 5%.

For the molecule `COc1cc2ccccc2cc1C(=O)Nc1sc2c(c1C(N)=O)CCCC2`, the inhibition is 59% (active).

Consider `CCOc1ccc(N(CC(=O)NCCSCc2ccc(C)cc2)S(C)(=O)=O)cc1`, for which the inhibition is 16%.

Regarding `Cc1ccc(OCCCNC(C)(C)C)c(C)c1`, the inhibition is 10%.

As for `COc1ccc(-n2cnc(N)c2C(=O)c2cccc([N+](=O)[O-])c2)cc1`, the inhibition was 1%.

As to `O=C(NCCOc1cccc2ccccc12)Nc1cc(F)c(F)cc1Cl`, the inhibition is 0%.

For the molecule `Cn1c(/C=C/c2ccc(Br)cc2)c([N+](=O)[O-])c(=O)n(C)c1=O`, the inhibition was 6%.

For the molecule `Cc1ccc(N2C(=O)/C(=C/c3ccc(Cl)cc3)SC2=S)cc1C`, the inhibition was 5%.

`CC1=C(C#N)C(=O)NC(=O)/C1=C\c1ccc(-c2cccc(Cl)c2)o1`: the inhibition was 33%.

For `COc1ccc(C2C3=C(CC(C)(C)CC3=O)Nc3ccccc3N2C(=O)CC(C)C)cc1` (configuration not stated), the inhibition was 3%.

On to `COc1cc(/C=C2/SC(N)=NC2=O)ccc1OCc1ccccc1[N+](=O)[O-]`, for which the inhibition is 39%.

Regarding `N=C1S/C(=C\c2ccc(-c3ccc([N+](=O)[O-])cc3)o2)C(=O)N1c1ccc2c(c1)OCO2`, the inhibition is 12%.

Turning to `CCOC(=O)C1=C(C)N=c2s/c(=C/c3ccc(-c4cccc(Cl)c4)o3)c(=O)n2C1c1ccc(OC)c(OC)c1` (configuration not stated), the inhibition was 52% (active).

Consider `CC1=NN(c2nc(-c3ccc(Br)cc3)cs2)C(=O)/C1=C\c1ccc2c(c1)OCO2`, for which the inhibition was 40%.

For the molecule `O=C(Nc1ccc(-c2nc3ccccc3[nH]2)cc1)c1ccc(Cl)cc1`, the inhibition is 14%.

As for `COc1cc(/C=N/N2C(=O)C3C4C=CC(C4)C3C2=O)cc(I)c1OC` (configuration not stated), the inhibition is 0%.

For the molecule `Nc1cccc(-c2nnc(-c3ccccc3)o2)c1`, the inhibition was 3%.

`O=C(NCCO)C(=O)Nc1ccccc1`: the inhibition is 0%.

For `COc1cc(CN2CCN(Cc3ccc(OC)c(OC)c3OC)CC2)cc(OC)c1OC`, the inhibition is 4%.

On to `COc1ccc(/C=C2/C(=O)NC(=O)N(Cc3ccco3)C2=O)c2ccccc12`, for which the inhibition is 48%.

On to `O=C1NC(=S)S/C1=C\c1cccc(OS(=O)(=O)c2cccc([N+](=O)[O-])c2)c1`, for which the inhibition is 44%.

Turning to `CC(=O)Nc1ccc(C(=O)Nc2ccc(Cl)cc2Cl)cc1`, the inhibition is 0%.

Consider `COc1ccccc1S(=O)(=O)CC(SC#N)c1ccccc1` (configuration not stated), for which the inhibition is 4%.

Take `O=C(CSc1nc2ccccc2s1)NNC(=S)NC1CCCCC1`: the inhibition is 56% (active).

Consider `COc1ccc(OCC(=O)Nc2cccc(-c3nc4ccccc4s3)c2)cc1`, for which the inhibition is 7%.

Take `COc1ccc2c(c1)-c1c(ssc1=S)C(C)(C)N2C(=O)c1ccc(OC)c(OC)c1`: the inhibition is 4%.

In the case of `COc1ccc(CNC(=O)C(=O)Nc2ccc(OC)cc2)cc1`, the inhibition was 0%.

Turning to `CC(C)(C)C1CCC(C(=O)N/N=C/c2ccc(Cl)s2)CC1` (configuration not stated), the inhibition is 5%.

With `CC(=O)/C(=C1\NC(C)(C)Cc2ccccc21)c1ccccc1`, the inhibition was 3%.

Consider `COc1ccc(NC(=O)c2c(NC(=O)c3ccco3)sc(-c3ccccc3)c2C)cc1`, for which the inhibition is 12%.

Take `CC1=NN(c2ccccc2)C(=O)C1C(c1ccccc1)C(C#N)C#N` (configuration not stated): the inhibition is 54% (active).

For `Cc1c(CCNC(=O)c2ccccc2F)c2ccccc2n1Cc1ccccc1`, the inhibition is 28%.

These data come from PubChem BioAssay AID372 (MTDP, 2006).
